Compounds with a hit are over-represented: about 3.2% of the library has one in this group of screens.
MEKK2mut PB1 HTS – MEK5 binding signal on mutant MEKK2 PB1, primary screen, biochemical, multiplex bead flow cytometry, Alexa488-MEK5; Alexa488-MEK5 binding to MEKK2 mutant; percent response, % at 10 µM; 0.35% of 290,000 active; AID 1530, 2009; in the data active = percent response above about 24%, passing the limit was not always enough
SKN-1 inh – suppressors of acrylamide-induced Pgst-4::GFP reporter in worms, primary screen, SKN-1 inhibitor project, whole organism, uHTS, GFP/RFP fluorescence ratio, strain VP596; C. elegans VP596 Pgst-4::GFP/RFP ratio, 24 h; AID 624304, 2012; inhibition, % at 21.8 µM; 0.49% of 360,000 active;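 active = interference check ratio from 0.5 to 1.5 plus GFP to RFP signal ratio inhibition reaching or exceeding a fixed threshold, cut at about 30% in these data, passing the limit was not always enough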
MEKK2wt PB1 HTS – modulators of MEK5 binding to wildtype MEKK2, primary screen, biochemical, multiplex bead flow cytometry, Alexa488-MEK5 | Mitogen-activated protein kinase kinase kinase 2 (Homo sapiens), Q9Y2U5 | Alexa488-MEK5 binding to MEKK2 WT; actives lie on both sides | binding response (% of control), % at 10 µM | 1.1% of 290,000 active | AID 1531, 2009; in the data active = binding response below about 67% or above about 130%
MEKK3 PB1 HTS – modulators of MEKK3-MEK5 PB1 binding, primary screen, biochemical, wildtype MEKK3, multiplex bead flow cytometry, Alexa488-MEK5; Mitogen-activated protein kinase kinase kinase 3 (Homo sapiens), Q99759; bead-based flow cytometry, Alexa488-MEK5 binding to MEKK3; actives lie on both sides; 0 = blocked by unlabeled MEK5, 100 = vehicle; binding response (% of control), % at 10 µM; 1.4% of 290,000 active; AID 1529, 2009;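 active = binding response more than 3 SD above or below the average of its plate-row segment, actives on both sides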;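 also: Alexa488 bead fluorescence after subtracting the streptavidin-only scavenger bead signal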
Target sequence (Q99759 whole entry, looked up): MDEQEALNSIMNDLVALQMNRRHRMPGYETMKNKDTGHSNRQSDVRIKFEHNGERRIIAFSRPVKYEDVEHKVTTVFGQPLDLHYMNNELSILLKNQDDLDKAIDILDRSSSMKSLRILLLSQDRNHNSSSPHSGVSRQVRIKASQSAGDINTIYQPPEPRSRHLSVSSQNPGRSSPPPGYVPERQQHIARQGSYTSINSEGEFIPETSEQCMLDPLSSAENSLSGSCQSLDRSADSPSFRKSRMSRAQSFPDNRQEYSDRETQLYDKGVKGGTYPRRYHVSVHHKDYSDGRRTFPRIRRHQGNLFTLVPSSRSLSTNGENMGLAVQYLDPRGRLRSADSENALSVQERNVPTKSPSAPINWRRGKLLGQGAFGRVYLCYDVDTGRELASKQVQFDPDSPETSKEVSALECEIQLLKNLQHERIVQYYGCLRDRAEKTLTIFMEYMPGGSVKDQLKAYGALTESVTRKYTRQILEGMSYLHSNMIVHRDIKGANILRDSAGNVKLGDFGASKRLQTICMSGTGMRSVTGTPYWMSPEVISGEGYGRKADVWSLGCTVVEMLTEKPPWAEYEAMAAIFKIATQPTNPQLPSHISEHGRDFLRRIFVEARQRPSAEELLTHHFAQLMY
CendR NRP1 mod – modulators of CendR peptide binding to NRP-1, primary screen, biochemical, fluorescence polarization, uHTS; FAM-RPARPAR peptide binding to NRP-1; inhibition, % at 25 µM; 0.85% of 360,000 active;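 active = inhibition or corrected inhibition above about 18%, plus a signal ratio from 0.5 to 1.5, limit read from the data, passing the limit was not always enough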
Numbers stand for hits; - = inactive; . = not tested or not shown.

SMILES	MEKK2mut PB1 HTS	SKN-1 inh	MEKK2wt PB1 HTS	MEKK3 PB1 HTS	CendR NRP1 mod
COC(=O)C1=C(c2cccc(C#N)c2)C[C@@H]2CC[C@H]1N2C(=O)NC(C)C	.	-	.	.	21.6
O=C(Nc1ccc(OC(=O)N2CCCC2)cc1)N1CCOCC1	-	38.1	-	-	-
CN1CCN(c2ccc([N+](=O)[O-])c(Sc3ccccn3)c2)CC1	-	-	-	-	27.8
COc1cccc(C)c1NC1=NCCO1	.	-	.	.	-
COc1ccc(-c2ccc3c(c2)CN(C(=O)C(C)(C)C)Cc2cnnn2-3)cc1	.	-	.	.	-
O=C1NC(=S)N(c2ccc(Cl)cc2)C(=O)/C1=C/N1CCN(C(=O)c2ccco2)CC1	-	43.8	-	-	-
c1ccc(Cn2ccnc2)cc1	-	-	-	-	-
CC(=O)Nc1ccc(OCCF)cc1	-	-	-	-	26.3
c1ccc(CNC2CN3CCC2CC3)cc1 (configuration not stated)	.	-	.	.	-
CCn1c(O)c(C=Nc2ccc(S(N)(=O)=O)cc2)c(=O)n(CC)c1=S	-	-	-	-	-
COC(=O)C1=C(c2ccc(S(C)(=O)=O)cc2)C[C@@H]2CC[C@H]1N2C	.	-	.	.	35.1
COC(=O)C1=C(c2ccc(-c3ccccc3)c(F)c2)C[C@@H]2CC[C@H]1N2C(=O)N1CCC(C)CC1	.	-	.	.	25.4
CC(C)(C)n1c(O)c(C=Nc2ccc3c(c2)CCC3)c(=O)[nH]c1=O	-	26.7	-	-	-
CCc1ccc(N2C(=O)NC(=O)/C(=C\c3cccn3CCOc3ccc(C(C)C)cc3)C2=O)cc1	-	-	-	-	36.5
CC(C)c1cccc(C(C)C)c1OCCn1ccnc1	-	34.2	-	-	-
O=C(Nc1ccc(Cl)c(Cl)c1)c1ccco1	-	42.0	-	-	-
CCCCCCCCCOc1ccc2[nH]cc(CCN)c2c1	34.0	.	252.0	-	.
CCN1CC=C(c2c[nH]c3ccccc23)CC1	-	-	-	-	30.6
CCCCCCn1c(O)c(C=Nc2ccccc2N2CCOCC2)c(=O)[nH]c1=S	-	-	29.0	-	-
CN1/C(=C\C=C2C(=O)NC(=O)NC2=O)C(C)(C)c2ccccc21	-	-	-	-	-
Cn1c(O)c(C=Nc2ccc(F)cc2)c(=O)[nH]c1=O	-	-	-	-	-
C=C[C@@H]1C2=CCOC(=O)C2=CO[C@H]1O[C@@H]1O[C@H](CO)[C@@H](O)[C@H](O)[C@H]1O	.	-	.	.	24.4
O=C(/C=C/c1c[nH]c2ccccc12)c1c(O)n(CCc2ccccc2)c(=O)[nH]c1=O	-	39.9	-	-	-
CCCNC(=O)N1[C@H]2CC[C@@H]1C(C(=O)OC)=C(c1ccc(OC(F)(F)F)cc1)C2	.	-	.	.	29.2
Brc1ccc2c(c1)-n1nncc1CN(CC1CCCCC1)C2	.	-	.	.	-
SMILES	MEKK2mut PB1 HTS	SKN-1 inh	MEKK2wt PB1 HTS	MEKK3 PB1 HTS	CendR NRP1 mod
Cc1nc(N2CCN(Cc3ccc4c(c3)OCO4)CC2)[nH]c(=O)c1C	-	-	-	-	-
COC(=O)C1=C(c2ccccc2)C[C@@H]2CC[C@H]1N2C	.	-	.	.	25.0
CN(C)c1ccc(C(=O)c2ccc(N(C)C)cc2)cc1	-	41.6	-	-	-
O=C1NC(=S)N(c2ccc(F)cc2)C(=O)/C1=C/c1ccco1	-	.	-	-	.
CN(C)c1ccccc1	.	-	.	.	-
COC(=O)C1=C(c2ccc(C(C)=O)cc2)C[C@@H]2CC[C@H]1N2C(=O)NCc1ccc(F)cc1	.	-	.	.	-
C=CCn1c(O)c(C(CC)=NCCC2=CCCCC2)c(=O)[nH]c1=O	-	-	-	-	29.8
O=C1C2CCN(CC2)C1Cc1ccc(OCCOc2ccccc2)cc1 (configuration not stated)	-	-	-	-	28.4
CC1(C)OC(c2ccccc2)=C/C(=C/C=C2C(=O)NC(=O)NC2=O)O1	-	46.5	-	-	-
Cc1c(NP(=O)(C(C)(C)C)C(C)(C)C)c(=O)n(-c2ccccc2)n1C	-	-	-	-	21.1
CN1C(=O)N(C)C(=O)C(NS(=O)(=O)c2ccc(N)cc2)(c2ccccc2)C1=O	.	-	.	.	-
Cn1cc(C(=O)OCC(=O)Nc2ccccc2)c2ccccc21	.	-	.	.	21.3
COC(=O)CC1(CC(=O)OC)C(=O)N(c2ccccc2)C(=O)N(c2ccccc2)C1=O	-	-	-	-	-
OC(c1cccc(Cl)c1)(c1cccc(Cl)c1)C1CN2CCC1CC2 (configuration not stated)	-	-	-	-	40.4
COC(=O)C1=C(c2ccc(OC(F)(F)F)cc2)C[C@@H]2CC[C@H]1N2C(=O)NCCOc1ccccc1Cl	.	-	.	.	-
COc1cc2c(cc1OC)-c1c(OC)c(OC)cc3c1[C@H](C2)N(C)CC3	-	-	-	-	29.2
CN1CC2CN(Cc3ccccc3)S(=O)(=O)C2C1 (configuration not stated)	.	-	.	.	-
c1ccc2c(NC3=NCCS3)cccc2c1	-	-	-	-	26.5
COC(=O)C1=C(c2ccc(OCc3ccccc3)cc2)C[C@@H]2CC[C@H]1N2C(=O)NCc1ccc([N+](=O)[O-])cc1	.	-	.	.	-
CC1CCCCC12C(=O)NC(=O)NC2=O (configuration not stated)	.	-	.	.	-
Cn1cc(C(=O)OCC(=O)Nc2ccccc2Cl)c2ccccc21	.	-	.	.	-
COC(=O)C1=C(c2ccc(-c3ccccc3)c(F)c2)C[C@@H]2CC[C@H]1N2C(=O)N1CCC(O)CC1	.	-	.	.	-
Clc1ccccc1CNC1CN2CCC1CC2 (configuration not stated)	-	-	-	-	25.7
O=C(CN1CCCC1)Nc1ccc(Cl)cc1C(=O)c1ccccc1	-	-	-	-	-
COC(=O)C1=C(c2ccc(OC(F)(F)F)cc2)C[C@@H]2CC[C@H]1N2C(=O)NCCOc1ccccc1	.	-	.	.	-
SMILES	MEKK2mut PB1 HTS	SKN-1 inh	MEKK2wt PB1 HTS	MEKK3 PB1 HTS	CendR NRP1 mod
Cc1ccc(OCCn2cccc2/C=C2/C(=O)NC(=O)N(Cc3ccco3)C2=O)cc1	-	-	-	-	-
O=C1C2CCN(CC2)C1Cc1ccccc1O (configuration not stated)	-	.	-	-	.
COC(=O)C1=C(c2cccc(OCc3ccccc3)c2)C[C@@H]2CC[C@H]1N2C	.	-	.	.	-
Cc1ccc(C(=O)C2CN3CCC2CC3)cc1 (configuration not stated)	-	-	-	-	26.0
CCn1c(O)c(C=Nc2ccc(S(N)(=O)=O)cc2)c(=O)[nH]c1=S	-	38.3	-	-	-
CS(=O)(=O)c1ccc(C2=C(CNC(=O)c3nccs3)[C@H]3CC[C@@H](C2)N3Cc2ccccc2)cc1	.	-	.	.	-
COc1cc2c(cc1OC)C13CCN4CC5=CCOC6CC(=O)N2C1C6C5C3C4 (configuration not stated) (tested in a mixture with another compound)	.	-	.	.	-

Compound activity deposited in PubChem BioAssay by several laboratories.
